Compounds with a hit are over-represented: about 17% of the library has one in this group of screens.
DT40 TDP1 no CPT = qHTS for Inhibitors of human tyrosyl-DNA phosphodiesterase 1 (TDP1): qHTS in cells in absence of CPT. DT40 Tdp1-/- hTDP1 cells, no CPT, ATP luminescence, 48 h. Potency, µM (doses to about 46.2 µM), for the others: at the top dose activity change, negative = growth inhibition, actives largely listed as inhibitors. actives 15% (n = 420,000). AID 686978, 2013; further: on the % scale 0 is the no-effect control and ±100 the full control effect; nearly all actives have a fitted effect of over 55% in size
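Camptothecin absent (DMSO only). Human TDP1-complemented DT40 knockout cells, 400 cells/well, 37 °C for minimum 48 hr; ATP measured via CellTiter-Glo, 30 min dark incubation, luminescence.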
TDP1 cell CPT = growth inhibition of DT40 Tdp1-/-;hTDP1 cells with camptothecin (screen for TDP1 inhibitors) | chicken DT40 Tdp1-/-;hTDP1 cells + 20 nM CPT, ATP luminescence, 48 h | Potency, µM (titrated, usually from 46.2 µM), inactives show at the top dose activity change, negative = growth inhibition, actives largely listed as inhibitors | actives 12% (n = 420,000) | AID 686979; further: on the % scale 0 is the no-effect control and ±100 the full control effect; nearly all actives have a fitted effect of over 55% in size
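Chicken DT40 Tdp1-/- cells complemented with human TDP1, 400 cells/well, exposed to compounds plus 20 nM camptothecin for at least 48 h at 37 C; viability read as ATP content by CellTiter-Glo luminescence.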
TDP1 block = inhibitors of human tyrosyl-DNA phosphodiesterase TDP1; Q9NUW8; recombinant TDP1, AlphaScreen DNA substrate cleavage; Potency, µM (titrated, usually from 130 µM), for the others: top-dose activity change, negative = inhibition, hits mostly inhibitors; actives 0.28% (n = 350,000); AID 485290; further: on the % scale 0 is the no-effect control and ±100 the full control effect; nearly all actives have a fitted effect of over 40% in size
Target sequence (Q9NUW8 whole entry, looked up): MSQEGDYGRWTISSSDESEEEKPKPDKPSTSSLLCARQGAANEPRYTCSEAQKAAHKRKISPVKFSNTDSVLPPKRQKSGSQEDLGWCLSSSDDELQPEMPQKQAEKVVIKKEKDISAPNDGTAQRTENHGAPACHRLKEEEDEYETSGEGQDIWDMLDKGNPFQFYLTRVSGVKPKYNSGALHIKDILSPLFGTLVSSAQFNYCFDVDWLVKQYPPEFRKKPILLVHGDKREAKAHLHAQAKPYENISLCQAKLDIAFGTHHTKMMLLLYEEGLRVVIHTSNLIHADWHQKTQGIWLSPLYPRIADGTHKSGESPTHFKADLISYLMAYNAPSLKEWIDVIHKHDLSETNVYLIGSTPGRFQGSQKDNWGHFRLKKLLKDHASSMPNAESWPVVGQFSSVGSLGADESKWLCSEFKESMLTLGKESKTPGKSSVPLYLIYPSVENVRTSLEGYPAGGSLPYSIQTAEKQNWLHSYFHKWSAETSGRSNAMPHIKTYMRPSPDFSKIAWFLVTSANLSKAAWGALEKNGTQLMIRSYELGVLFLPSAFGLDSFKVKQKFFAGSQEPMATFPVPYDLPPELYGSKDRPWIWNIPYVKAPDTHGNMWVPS
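Enzyme-compound mixtures sat 15 min at room temperature, followed by a 5 min reaction with 15 nM final substrate and 10 min with AlphaScreen beads. Recombinant human Tdp1 was used at 1 nM final.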
ClpP mod = qHTS Assay for Activators of ClpP. ATP-dependent Clp protease proteolytic subunit (Bacillus subtilis (strain 168)), P80244. purified B. subtilis ClpP, FRET peptide cleavage, 20 min. Potency, µM (top dose mostly 57.5 µM), for the others: at the highest dose activity change, negative = active. actives 1.9% (n = 340,000). AID 651965, 2013; active means well fitted falling curve with a large enough effect; inconclusive means small, poorly fitted or top-dose-only effect; inactive means no such curve, though single readings can be large or run the other way; further: the source files actives as falling curves though it sought activators and does not explain the sign; nearly all actives have a fitted effect of over 65% in size
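FRET quenching reversal measured ClpP activation: 10 microg/mL B. subtilis ClpP at pH 8 with the FRET-FV decapeptide, read at 430 nm after 320 nm excitation. The 20-min minus 0-min signal was scaled between DMSO/no-enzyme wells and ADEP (5.8 microM final).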
The depositor's hits bear a star; ? = inconclusive; · = not tested or not shown; [ ] = another dose, or the depositor's remark. Unless noted, the call rests on the fitted dose curve; in most records, active means well fitted curve in the direction sought with a large enough effect; inconclusive means small, poorly fitted or top-dose-only effect, or another doubt; inactive means no such curve, though single readings can be large; an effect the other way counts as inactive or inconclusive. Potency means the concentration at half of the fitted maximal effect.

SMILES	DT40 TDP1 no CPT	TDP1 cell CPT	TDP1 block	ClpP mod
CC[N+]1(CC)CCC(=C(c2ccccc2)c2ccccc2)C1C (configuration not stated)	3.35µM*	5.31µM*	·	·
Cc1cc2nn(-c3ccc(F)cc3)nc2cc1NC(=O)c1cccc2ccccc12	·	·	1.9%	7.6%
CN1OC[C@@H]2CN(C(=O)C(C)(C)C)[C@H](c3cccc(Br)c3)C[C@@H]21	-6.5%	4.9%	·	-0.3%
CCS(=O)(=O)N1CCc2cc(C(=O)NCc3ccccc3OC)ccc21	?	-9.0%	5.7%	-1.7%
c1ccc(Cn2ncc3c(N4CCCCC4)ncnc32)cc1	?	?	5.7%	-1.1%
CCOC(=O)C1(CCc2ccccc2)CCN(Cc2c(O)cccc2OC)CC1	13µM*	25.9µM*	-4.8%	-8.5%
O=C(O)c1ccc(N=N/C(=N\Nc2ccc(C(=O)O)cc2)c2ccccc2)cc1	?	-27.2%	-3.6%	2.7%
CCc1ccc(C2=NN(c3ccc(S(N)(=O)=O)cc3)C(c3ccc(F)cc3)C2)cc1 (configuration not stated)	?	18.4µM*	0.0%	-0.7%
O=C(NC1CCCC1)c1cccc(S(=O)(=O)N2CCCCC2)c1	-23.6%	-8.2%	-2.2%	-1.5%
COc1ccc(C2=Nc3ccccc3N(C(=O)c3ccc(C(F)(F)F)cc3)C2C(=O)NCc2ccccc2)cc1 (configuration not stated)	?	?	·	-11.2%
CCC(=O)N1CCN(c2ccccc2NC(=O)c2ccc([N+](=O)[O-])o2)CC1	18.4µM*	18.4µM*	6.8%	·
CC1CCCN(c2ncnc3c2nc2n3CCCCC2)C1 (configuration not stated)	?	-24.2%	7.5%	1.9%
Cc1cc(O)cc(O)c1/C=N/NC(=O)c1ccc2c(c1)OCCO2	6.51µM*	5.8µM*	·	5.1%
c1ccc(-c2nc(-c3ccco3)n3ccccc23)cc1	?	10.3µM*	5.3%	-25.6%
Cc1ccc(Nc2nc(N)nc(CN3CCN(c4ccccc4)CC3)n2)cc1Cl	18.4µM*	?	7.7%	0.6%
COC(=O)c1cnn2c(C(F)(F)F)cc(-c3ccc(F)cc3)nc12	-24.0%	2.2%	-6.8%	-2.1%
COc1cccc(C2C(C(=O)c3cccs3)=C(O)C(=O)N2CCN2CCOCC2)c1OC (configuration not stated)	-3.4%	6.0%	·	·
Cc1c[nH]c(=O)n(CCCN2CCN(c3ccccc3OCC(F)(F)F)CC2)c1=O	?	-8.9%	4.8%	·
CCCCCCCCN1C(=O)[C@H](CC(=O)NCCCOC)C[C@@]2(C(=O)OC)CC(C)(C)CC=C12	14.6µM*	?	·	1.1%
COc1ccccc1OCCNC(=O)c1ccccc1OCc1c(C)noc1C	-22.2%	-17.6%	1.3%	0.2%
COc1ccc(NC(=O)C2(c3ccc(NC(=O)c4ccc(OC)cc4)cc3)CCCC2)cc1	-3.4%	-5.6%	2.7%	28.2µM*
O=C(NC1CCCc2ccccc21)c1ccccc1 (configuration not stated)	?	-17.6%	0.0%	-2.8%
Cc1c(C(=O)NCc2ccc(Cl)c(Cl)c2)sc(=O)n1Cc1ccc(C(=O)N(C)C)cc1	10.3µM*	14.6µM*	·	1.3%
CN(C)c1ccc(/C=C/c2c(F)cnc3ccccc23)cc1	3.16µM*	7.94µM*	·	1.9%
Fc1cccc(Cc2c(-c3cccc(Cl)c3)nc3c4ccccc4ccn23)c1	18.4µM*	23.1µM*	·	4.1%
SMILES	DT40 TDP1 no CPT	TDP1 cell CPT	TDP1 block	ClpP mod
c1cc2c3c(cccc3c1)NC1(CCCCC1)N2	18.4µM*	18.4µM*	3.8%	0.6%
CCCCNc1nc2ccccc2c2nc(-c3ccccc3)nn12	20.6µM*	?	-1.0%	?
O=C(NNC(=O)c1ccccc1-n1cccc1)c1cncc(Br)c1	18.8%	-6.9%	0.8%	-1.0%
O=C(Nc1ccnn1C1CCN(Cc2ccccc2OC(F)F)CC1)c1cccnc1	?	?	1.5%	·
COc1ccc(CC(N)c2csc(NC(=O)NCc3ccccc3)n2)cc1 (configuration not stated)	?	20.6µM*	·	-1.3%
COc1cccc(N2CCN(C(=S)Nc3cc(C)cc(C)c3)CC2)c1	6.51µM*	6.51µM*	·	·
Cc1c(C(=O)NCCCn2ccnc2)oc2ccccc12	2.2%	-13.9%	-3.6%	-0.6%
COc1ccc(/C(C)=N/NC(=O)c2cccc(S(=O)(=O)N3CCCC3)c2)c(O)c1	2.91µM*	5.17µM*	·	·
CCOC(=O)COc1cccc2c(=O)n(CC(=O)NCc3ccc4c(c3)OCO4)ccc12	1.84µM*	1.84µM*	2.6%	-28.7%
COc1ccc(C(=O)C2CCN(CC(=O)Nc3ccc(C)cc3)CC2)cc1	29.1µM*	-21.6%	·	·
CC(C)OC(=O)c1ccc(Cn2nnc3sc4c(c3c2=O)CCCC4)cc1	?	?	-3.2%	-8.5%
Cc1cccc(CS(=O)(=O)c2ncc(Cl)c(C(=O)Nc3c(C)cccc3C)n2)c1	4.11µM*	3.66µM*	6.2%	1.8%
COc1ccc(Cl)cc1NC(=O)CCN1C(=O)C2C3CCC(C3)C2C1=O (configuration not stated)	4.0%	11.5%	3.6%	·
CC1(C)CC(=O)N(c2cc(Cl)cc(Cl)c2)C(=O)C1	-4.9%	-8.8%	·	·
N#C/C(=C\c1ccc(Oc2ccc(C(F)(F)F)cc2[N+](=O)[O-])cc1)c1nc2ccccc2[nH]1	20.6µM*	-74.3%	9.6%	-8.7%
Nc1nc2ncccc2cc1C(=O)NCCc1cccs1	13µM*	23.1µM*	·	4.8%

Bioassay records from PubChem.
